About 79,000 compounds went through this panel and 15% of them were active in at least one assay; those are over-represented in the sample as a whole. Unmarked numbers belong to inactive results. Activity calls are given as the source filed them. Rule as the data show it: active = growth inhibition above about 70%; inactive = the rest.

The values that follow come from PubChem BioAssay (NCI).

Assay [1] in a line: NCI Yeast Anticancer Drug Screen. Data for the rad50 strain (AID 155).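 Also: 0% = growth of vehicle-only cultures of the same strain.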 The note with it: S. cerevisiae rad50 strain growth inhibition; at 50.0 µM; hits give high values. The gist of the method:
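Cells are treated with compound, grown, and their growth is then scored against vehicle-only cultures of the same repair-deficient yeast strain.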

Assay [2] is described as follows: NCI Yeast Anticancer Drug Screen. Data for the mec2-1 strain (AID 157). As to conditions: S. cerevisiae mec2-1 strain, at 50.0 µM, hits give high values. The gist of the method:
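Cells of the genetically defined mec2-1 yeast strain are incubated with test compound. Inhibition of growth is calculated against vehicle-treated controls.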

Assay [3] is described as follows: NCI Yeast Anticancer Drug Screen. Data for the sgs1 mgt1 strain (AID 161).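 Also: 0% = growth of cultures given vehicle only.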 The note with it: S. cerevisiae sgs1 mgt1 strain, at 50.0 µM, hits give high values. The gist of the method:
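Test agents were incubated with a DNA-repair-mutant yeast strain. Growth was then read and compared against vehicle-treated controls.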

A short description of assay [4]: NCI Yeast Anticancer Drug Screen. Data for the cln2 rad14 strain (AID 165).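 Also: 0% = growth equal to vehicle treated cultures.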 The note with it: S. cerevisiae cln2 rad14 strain, at 50.0 µM, hits give high values. In a few lines:
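The screen exposed genetically defined yeast (cln2 rad14) to test compounds and scored growth inhibition relative to vehicle-treated controls.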

Assay [5] in a line: NCI Yeast Anticancer Drug Screen. Data for the bub3 strain (AID 167). As to conditions: S. cerevisiae bub3 mutant strain, at 50.0 µM, hits give high values. In a few lines:
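Part of a panel of yeast mutants defective in DNA damage repair or cell cycle regulation. Each strain is grown with compound, and inhibition is calculated relative to solvent-treated cultures.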

Assay [6] can be described thus: NCI Yeast Anticancer Drug Screen. Data for the mlh1 rad18 strain (AID 175). As to conditions: S. cerevisiae mlh1 rad18 strain growth inhibition; at 50.0 µM; hits give high values. In a few lines:
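Compound-treated yeast growth, normalised to vehicle controls. Strain bears defined DNA repair mutations.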

As to `CCc1nn2c(=O)nc(Oc3ccccc3)nc2s1`, the growth inhibition in assay [1] is -5.55%; in assay [2], 8.85%; in assay [3] it was 2%; in assay [4], 2.55%; in assay [5] it was 14.6%; in assay [6] it was 23.4%.
For the compound `CCCC#CCN(C(C)C)C(C)C`, the growth inhibition was -12.4% in assay [1]; 1.65% in assay [2]; -6.35% in assay [3]; 29.2% in assay [4]; -5.25% in assay [5]; -7.85% in assay [6].
`O=C(O)C1CCN(Cc2oc(CO)cc(=O)c2O)C1` (stereo unspecified): the growth inhibition in assay [1] is -31.6%; in assay [2], -19.7%; in assay [3], -19.2%; in assay [4], -1.4%; in assay [5], -24.4%; in assay [6] it was -2.75%.
As for `COc1cc(N)ccc1C(=O)NC(CCC(=O)O)C(=O)O` (stereo unspecified), the growth inhibition in assay [1] was -14.5%; in assay [2], -11.2%; in assay [3] it was 24.9%; in assay [4], -33.7%; in assay [5], 17.9%; in assay [6] it was -19.7%.
Consider `O=c1[nH]nc(Sc2ccccc2)c(=O)[nH]1`, for which the growth inhibition in assay [1] was -11.8%; in assay [2], -3.4%; in assay [3] it was -12.6%; in assay [4] it was -10.4%; in assay [5], -11.4%; in assay [6] it was -14.9%.
For the compound `C=CCOCC(COC(=O)CCCCCCCCCCCCCCCCC)OCC=C` (stereo unspecified), the growth inhibition in assay [1] was -8.85%; in assay [2], -2.85%; in assay [3], -0.25%; in assay [4], 18.9%; in assay [5], -16.8%; in assay [6], 6.5%.
As to `COC1OC(COC(=O)c2ccc([N+](=O)[O-])cc2)C(SC#N)C1O` (stereo unspecified), the growth inhibition in assay [1] was 27.4%; in assay [2], 2.05%; in assay [3], 26.2%; in assay [4], -18.3%; in assay [5], -10.6%; in assay [6] it was 33.2%.
As to `Nc1ccnc(SCCCCc2ccccc2)n1`, the growth inhibition in assay [1] was 15.6%; in assay [2], 64.4%; in assay [3], 59%; in assay [4], -6.15%; in assay [5] it was 74% (active); in assay [6], 64%.
For `COC1=CC(=O)c2ccc3ccccc3c2C1=O`, the growth inhibition in assay [1] is 86.7% (active); in assay [2], 90.4% (active); in assay [3] it was 89.4% (active); in assay [4] it was 88.8% (active); in assay [5], 88.8% (active); in assay [6], 86.5% (active).
On to `CSc1nc2c(c(=O)[nH]1)N=C(c1ccccc1)CC(c1ccccc1)N2` (stereo unspecified), for which the growth inhibition is 7.45% in assay [1]; 14.7% in assay [2]; 17.8% in assay [3]; -0.55% in assay [4]; 22.6% in assay [5]; -5.85% in assay [6].
Take `CCCCCCCCCCCC(=O)OCCS(=O)(=O)CCOC(=O)CCCCCCCCCCC`: the growth inhibition in assay [1] was 30%; in assay [2] it was 4.35%; in assay [3], -1.2%; in assay [4], -23.9%; in assay [5], 15.4%; in assay [6], 22.2%.
For the compound `C=CCSc1ncnc2c1c(Br)cn2C1OC(CO)C(O)C1O` (stereo unspecified), the growth inhibition was 96.3% (active) in assay [1]; 97.5% (active) in assay [2]; 97.1% (active) in assay [3]; 97.5% (active) in assay [4]; 96.9% (active) in assay [5]; 98.3% (active) in assay [6].
As to `Fc1c(F)c(-c2c(F)c(F)c(Br)c(F)c2F)c(F)c(F)c1Br`, the growth inhibition in assay [1] is 2.5%; in assay [2], -14.6%; in assay [3] it was -7.45%; in assay [4], 6.15%; in assay [5] it was 20.6%; in assay [6] it was -0.65%.
Turning to `CC(=O)OCC1OC(n2cnc(Br)c2[N+](=O)[O-])C(OC(C)=O)C1OC(C)=O` (stereo unspecified), the growth inhibition is 30.6% in assay [1]; 3.4% in assay [2]; 17% in assay [3]; 14.5% in assay [4]; 0.65% in assay [5]; 2.75% in assay [6].
With `Oc1c(Cl)cc(Cl)cc1/C=N/c1nc(-c2ccc(Cl)cc2)cs1`, the growth inhibition was 52.1% in assay [1]; 26.1% in assay [2]; 61.3% in assay [3]; 28.1% in assay [4]; 38.8% in assay [5]; 35% in assay [6].
For `COc1cc2c(c([N+](=O)[O-])c1)NC(=O)CC(C)S2` (stereo unspecified), the growth inhibition in assay [1] was -48.8%; in assay [2], -6.25%; in assay [3], 21.9%; in assay [4] it was -9.4%; in assay [5], 17.4%; in assay [6] it was -3.45%.
As for `O=c1c2cc([N+](=O)[O-])ccc2[nH]n1Cc1ccccc1Cl`, the growth inhibition in assay [1] was -0.1%; in assay [2] it was 12.3%; in assay [3] it was -3.8%; in assay [4], 14.9%; in assay [5], 6.6%; in assay [6], -4.45%.
As to `CCOC(=O)Cc1csc(NC(NC(=O)OCC)(C(=O)OCC)C(F)(F)F)n1` (stereo unspecified), the growth inhibition in assay [1] is 2.4%; in assay [2], -0.3%; in assay [3] it was -17.9%; in assay [4], -4.2%; in assay [5] it was -12.3%; in assay [6], -6.25%.
Consider `CCCCCCCC(=O)NN`, for which the growth inhibition in assay [1] was -20.9%; in assay [2] it was -27.6%; in assay [3] it was -12.9%; in assay [4], -4.7%; in assay [5], -11.9%; in assay [6], 10.3%.
For `CN(C)CCC(OC(=O)c1ccccc1Cl)c1ccccc1` (stereo unspecified), the growth inhibition in assay [1] is -6.9%; in assay [2] it was 10.1%; in assay [3], 13.7%; in assay [4] it was 17.2%; in assay [5] it was 8.75%; in assay [6], 13.1%.
On to `COc1ccc2c(c1)NC(c1ccccc1C(=O)O)c1cccn1-2` (stereo unspecified), for which the growth inhibition in assay [1] is 0.55%; in assay [2] it was -20.9%; in assay [3], 12.3%; in assay [4], 5.75%; in assay [5], 23.6%; in assay [6], 5.6%.
